This is an account of results in PubChem BioAssay AID720688 (NMMLSC, 2013).

Structures are written as SMILES. Activity calls are given as the source filed them.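 How the source made its calls: active means half-effect concentration at most 10 µM, response change at least 30% across doses, and a curve fit passing quality checks; inactive means the rest.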

The assay has as its target Cell division control protein 42 homolog (Homo sapiens) (UniProt P60953). The assay can be described thus: inhibition of fluorescent GTP binding to wildtype Cdc42 – biochemical, protein source comparison, flow cytometry beads, Bodipy-FL-GTP, mechanism study for Ras-family GTPase inhibitor project, late-stage follow-up (AID 720688). Particulars: GST-Cdc42 beads; protein source 1, at 100 µM (top of the series). For orientation: Flow cytometry measures light scatter and fluorescence of single cells or particles in a stream.

Sequence of Cell division control protein 42 homolog (Homo sapiens) (P60953 whole entry, looked up): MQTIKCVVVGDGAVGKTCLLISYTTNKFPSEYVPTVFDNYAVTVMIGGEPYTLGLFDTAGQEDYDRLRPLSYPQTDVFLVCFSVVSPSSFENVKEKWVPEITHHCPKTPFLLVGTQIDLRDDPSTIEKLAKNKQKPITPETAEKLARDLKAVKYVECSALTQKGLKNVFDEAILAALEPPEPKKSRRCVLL

With `CC1(C)Cc2c(sc(NC(=S)NC(=O)c3cccc(N=[N+]=[N-])c3)c2C(=O)O)CO1`, the outcome was inactive.

`CC1(C)Cc2c(sc(NC(=S)NC(=O)c3ccc(N=[N+]=[N-])cc3)c2C(=O)O)CO1`: the result was inactive.
